From PubChem BioAssay (EPA / NIEHS) come the findings set out here.

Read-out in test [1]: E-selectin (Homo sapiens) (UniProt P16581)
Description: BSK_SAg_Eselectin: BioMAP Diversity Plus: SAg Assay for Eselectin Biomarker Activity (AID 2283091). The conditions noted are these: primary human HUVEC with PBMC; actives raise or lower the signal. The procedure, abridged:
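E-selectin ELISA readout at 24 h post-dosing in human umbilical vein endothelial cell/PBMC co-culture; gain or loss of signal fitted relative to DMSO baseline.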

Read-out in test [2]: Monokine induced gamma interferon (MIG), CXCL9 (gene 4283)
Description: BSK_SAg_MIG: BioMAP Diversity Plus: SAg Assay for Monokine induced gamma interferon (MIG) Biomarker Activity (AID 2283092). The conditions noted are these: primary human HUVEC with PBMC; actives raise or lower the signal. A digest of the protocol: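 Measures CXCL9 protein by ELISA in a human vascular primary-cell co-culture (umbilical vein endothelium with PBMC) 24 h after chemical addition. Activity is scored up or down from the DMSO control.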

Test [3] is described as follows: BSK_SAg_PBMCCytotoxicity: PBMC Cytotoxicity Assessment in the BioMAP Diversity Plus: SAg Assay (AID 2283093).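 Further: PBMC viability measured as Alamar Blue reduction fluorescence at 546/580 nm; fitted both ways against DMSO so a hit may be loss or gain of signal.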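 On AC50: PBMC superantigen activated with SEB plus TSST-1 one hour after compound addition.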 Particulars: primary human HUVEC with PBMC. The procedure, abridged:
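Alamar Blue reduction (6 h, ex/em 546/580 nm) read after 90 h culture of PBMC pre-dosed 1 h then stimulated with SEB plus TSST-1, 20 ng/mL each. Gain or loss of signal fitted relative to DMSO.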

Read-out in test [4]: Interleukin-8 (IL8), CXCL8 (gene 3576)
Description: BSK_SAg_IL8: BioMAP Diversity Plus: SAg Assay for Interleukin-8 (IL8) Biomarker Activity (AID 2283094). The conditions noted are these: primary human HUVEC with PBMC; actives raise or lower the signal. A digest of the protocol: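 Chemicals were dosed onto a human endothelial–PBMC co-culture, and IL-8 was quantified by ELISA after 24 h. Both increases and decreases were fitted relative to DMSO.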

The nature of test [5]: BSK_SAg_Proliferation: Cell Proliferation Assessment in the BioMAP Diversity Plus: SAg Assay (AID 2283095).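 Further: relative cell number as total protein by SRB absorbance in sub-confluent culture.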 Particulars: primary human HUVEC with PBMC. The procedure, abridged: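 Absorbance of sulforhodamine B at 560 nm reports total protein in a human vascular endothelial/PBMC co-culture after 96 h chemical exposure. Gain or loss of signal is fitted in both directions against DMSO.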

Test [6] is described as follows: BSK_SAg_SRB: Viability Assessment in the BioMAP Diversity Plus: SAg Assay (AID 2283096).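 Further: cells read one day after compound addition; hits may be either gain or loss of signal compared with DMSO.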 The conditions noted are these: primary human HUVEC with PBMC. The procedure, abridged:
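SRB absorbance at 560 nm served as the viability read-out. Cells (HUVEC plus peripheral blood mononuclear cells) were TCA-fixed and stained 24 h post-dosing; activity fitted in both directions against DMSO controls.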

The target in test [7] is human CYP19A1, CYP19A1 (gene 1588) (UniProt P11511). Description: NVS_ADME_hCYP19A1: NovaScreen (NVS) CYP450-related Enzyme Activity (ADME) Assay for human CYP19A1 (AID 2283098; active means hit-call score of the fitted dose curve at least 0.9, where 1 is the maximum;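 on AC50: potency for inhibitors seen as loss of fluorescent enzyme signal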). The procedure, abridged: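 Primary testing was in duplicate at a single 10 uM concentration, with actives followed up in concentration-response series. Fluorescence read-out of recombinant enzyme activity at 0.5 h, cell-free. Acetonitrile was the negative-control baseline.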
human CYP19A1, CYP19A1 (gene 1588), sequence (P11511 whole entry, looked up): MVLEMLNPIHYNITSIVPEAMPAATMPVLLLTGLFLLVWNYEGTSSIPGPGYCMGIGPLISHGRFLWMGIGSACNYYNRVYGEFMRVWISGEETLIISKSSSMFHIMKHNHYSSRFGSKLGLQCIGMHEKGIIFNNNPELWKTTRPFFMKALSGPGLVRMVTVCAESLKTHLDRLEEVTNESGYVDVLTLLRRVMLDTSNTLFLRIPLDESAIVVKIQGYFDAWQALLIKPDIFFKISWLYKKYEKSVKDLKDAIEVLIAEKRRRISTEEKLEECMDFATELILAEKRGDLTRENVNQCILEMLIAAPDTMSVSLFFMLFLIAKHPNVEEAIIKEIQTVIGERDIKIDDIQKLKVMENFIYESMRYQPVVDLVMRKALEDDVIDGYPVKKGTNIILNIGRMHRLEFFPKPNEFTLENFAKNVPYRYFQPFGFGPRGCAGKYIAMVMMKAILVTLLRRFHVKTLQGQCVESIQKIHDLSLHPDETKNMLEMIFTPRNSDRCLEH

The target in test [8] is human CYP2A6, CYP2A6 (gene 1548) (UniProt P11509). Nature of the test: NVS_ADME_hCYP2A6: NovaScreen (NVS) CYP450-related Enzyme Activity (ADME) Assay for human CYP2A6 (AID 2283099; active means hit-call score of the fitted dose curve at least 0.9, where 1 is the maximum). The procedure, abridged:
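Insect-cell-expressed human CYP2A6 enzyme activity measured by fluorescence intensity 0.5 hour post-dosing. Compounds screened at 10 uM in duplicate, then hits tested singly in concentration series (max 20 uM); acetonitrile baseline.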

For test [9], the target named is human CYP2B6, CYP2B6 (gene 1555) (UniProt P20813). Nature of the test: NVS_ADME_hCYP2B6: NovaScreen (NVS) CYP450-related Enzyme Activity (ADME) Assay for human CYP2B6 (AID 2283101; active means hit-call score of the fitted dose curve at least 0.9, where 1 is the maximum). A digest of the protocol: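 Recombinant protein, specific fluorescent substrate, read at 1 h post-dosing. Primary: single 10 uM, duplicate; follow-up: concentration series. Activity = signal loss vs acetonitrile baseline, with positive and negative controls on every plate.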
human CYP2B6, CYP2B6 (gene 1555), sequence (P20813 whole entry, looked up): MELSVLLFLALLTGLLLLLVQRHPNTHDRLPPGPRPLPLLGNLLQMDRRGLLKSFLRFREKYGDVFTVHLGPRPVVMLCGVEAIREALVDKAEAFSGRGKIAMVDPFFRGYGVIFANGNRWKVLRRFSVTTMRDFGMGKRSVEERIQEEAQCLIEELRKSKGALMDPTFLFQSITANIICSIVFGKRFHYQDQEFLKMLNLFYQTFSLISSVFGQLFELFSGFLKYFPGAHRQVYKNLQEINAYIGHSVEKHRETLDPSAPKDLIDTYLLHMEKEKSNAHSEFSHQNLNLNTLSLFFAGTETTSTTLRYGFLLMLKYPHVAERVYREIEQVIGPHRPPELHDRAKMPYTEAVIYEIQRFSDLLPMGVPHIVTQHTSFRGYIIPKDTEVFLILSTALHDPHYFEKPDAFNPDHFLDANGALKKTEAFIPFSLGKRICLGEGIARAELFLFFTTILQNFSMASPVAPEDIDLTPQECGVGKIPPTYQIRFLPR

The target of test [10] is human CYP1A2, CYP1A2 (gene 1544) (UniProt P05177). Nature of the test: NVS_ADME_hCYP1A2: NovaScreen (NVS) CYP450-related Enzyme Activity (ADME) Assay for human CYP1A2 (AID 2283102; active means hit-call score of the fitted dose curve at least 0.9, where 1 is the maximum;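 further: potency for inhibition since loss of fluorescence marks reduced CYP1A2 activity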). A digest of the protocol: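 Fluorescence-intensity enzyme activity read-out, taken 0.5 h post-dosing, using insect-cell-derived recombinant CYP1A2 and specific fluorescent substrate. Acetonitrile served as negative control/baseline. Single-concentration duplicate screen at 10 uM, then concentration-response follow-up.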
human CYP1A2, CYP1A2 (gene 1544), sequence (P05177 whole entry, looked up): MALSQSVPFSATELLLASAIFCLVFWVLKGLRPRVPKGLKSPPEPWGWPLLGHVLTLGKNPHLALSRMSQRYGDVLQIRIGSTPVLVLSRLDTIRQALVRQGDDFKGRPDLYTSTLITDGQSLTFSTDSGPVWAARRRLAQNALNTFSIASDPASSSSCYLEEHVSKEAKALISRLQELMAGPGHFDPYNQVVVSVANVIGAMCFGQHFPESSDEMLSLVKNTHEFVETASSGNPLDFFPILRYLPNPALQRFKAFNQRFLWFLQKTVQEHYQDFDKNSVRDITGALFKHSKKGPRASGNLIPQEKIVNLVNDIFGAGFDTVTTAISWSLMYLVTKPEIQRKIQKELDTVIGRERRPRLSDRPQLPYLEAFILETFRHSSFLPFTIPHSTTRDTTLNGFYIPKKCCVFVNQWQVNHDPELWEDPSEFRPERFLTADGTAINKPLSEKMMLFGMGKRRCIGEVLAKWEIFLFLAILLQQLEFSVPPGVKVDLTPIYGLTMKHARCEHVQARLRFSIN

Test [11] has as its target human CYP2C8, CYP2C8 (gene 1558) (UniProt P10632). Nature of the test: NVS_ADME_hCYP2C8: NovaScreen (NVS) CYP450-related Enzyme Activity (ADME) Assay for human CYP2C8 (AID 2283104). A digest of the protocol:
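Fluorescence readout of substrate turnover by recombinant CYP2C8 after 0.5 h, baseline acetonitrile. Single-concentration duplicate screen at 10 uM preceded singleton concentration series (max 20 uM) for compounds passing the inhibition threshold.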

For test [12], the target named is human CYP2J2, CYP2J2 (gene 1573) (UniProt P51589). Nature of the test: NVS_ADME_hCYP2J2: NovaScreen (NVS) CYP450-related Enzyme Activity (ADME) Assay for human CYP2J2 (AID 2283106; active means hit-call score of the fitted dose curve at least 0.9, where 1 is the maximum). A digest of the protocol: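 Chemicals were first tested at 10 uM in duplicate, and hits meeting criteria such as 30% inhibition were run in singleton concentration series with a 20 uM top concentration. Enzyme activity of recombinant CYP2J2 was measured by fluorescence after 1 h, relative to acetonitrile.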
human CYP2J2, CYP2J2 (gene 1573), sequence (P51589 whole entry, looked up): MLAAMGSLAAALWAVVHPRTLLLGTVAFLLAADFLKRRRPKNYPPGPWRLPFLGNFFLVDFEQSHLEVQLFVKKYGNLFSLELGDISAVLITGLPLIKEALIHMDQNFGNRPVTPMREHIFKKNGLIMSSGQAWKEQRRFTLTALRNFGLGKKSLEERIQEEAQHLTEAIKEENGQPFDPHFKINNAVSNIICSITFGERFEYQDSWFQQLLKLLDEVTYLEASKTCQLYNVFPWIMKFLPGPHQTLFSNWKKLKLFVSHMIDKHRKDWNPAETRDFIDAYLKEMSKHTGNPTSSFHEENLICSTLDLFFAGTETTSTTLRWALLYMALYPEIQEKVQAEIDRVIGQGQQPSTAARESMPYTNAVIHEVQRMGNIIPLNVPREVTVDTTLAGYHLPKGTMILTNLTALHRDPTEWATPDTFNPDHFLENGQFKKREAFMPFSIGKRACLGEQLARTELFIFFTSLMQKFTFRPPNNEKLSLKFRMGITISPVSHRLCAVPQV

Test [13] addresses human CYP2D6, CYP2D6 (gene 1565) (UniProt P10635). Description: NVS_ADME_hCYP2D6: NovaScreen (NVS) CYP450-related Enzyme Activity (ADME) Assay for human CYP2D6 (AID 2283107; active means hit-call score of the fitted dose curve at least 0.9, where 1 is the maximum). The procedure, abridged:
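Fluorescence intensity read 1 h post-dosing; insect-cell-expressed recombinant protein with fluorogenic substrate, no cells. Activity is scored as signal loss relative to acetonitrile baseline, first at a single 10 uM concentration in duplicate, then as concentration series for confirmed actives.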

Test [14] concerns the target human CYP2C9, CYP2C9 (gene 1559) (UniProt P11712). Description: NVS_ADME_hCYP2C9: NovaScreen (NVS) CYP450-related Enzyme Activity (ADME) Assay for human CYP2C9 (AID 2283108; active means hit-call score of the fitted dose curve at least 0.9, where 1 is the maximum). A digest of the protocol:
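Fluorescence readout of CYP2C9 activity (SF9-expressed human enzyme) at 0.75 h. The primary screen used 10 uM in duplicate, with concentration-response follow-up for actives; acetonitrile was the negative control.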

The target of test [15] is Cytochrome P450 3A4 (Homo sapiens) (UniProt P08684). Nature of the test: NVS_ADME_hCYP3A4: NovaScreen (NVS) CYP450-related Enzyme Activity (ADME) Assay for human CYP3A4 (AID 2283110; active means hit-call score of the fitted dose curve at least 0.9, where 1 is the maximum). A digest of the protocol:
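Compounds screened in duplicate at 10 uM, with follow-up concentration-response for actives, against insect-cell-expressed recombinant enzyme. Activity read by fluorescence 0.33 h after dosing; loss of signal versus acetonitrile control indicates inhibition.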

The target of test [16] is Cytochrome P450 2C19 (Homo sapiens) (UniProt P33261). Nature of the test: NVS_ADME_hCYP2C19: NovaScreen (NVS) CYP450-related Enzyme Activity (ADME) Assay for human CYP2C19 (AID 2283113; active means hit-call score of the fitted dose curve at least 0.9, where 1 is the maximum;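 further: potency for inhibition seen as loss of fluorescent signal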). The procedure, abridged: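 Recombinant insect-cell-expressed enzyme, fluorescent substrate, 1 h after chemical addition, fluorescence intensity. Baseline = acetonitrile vehicle; activity scored as signal loss. Primary HTS single concentration 10 uM, duplicate; actives retested in concentration series.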

Test [17] has as its target rat CYP1A2, Cyp1a2 (gene 24297) (UniProt P04799). Description: NVS_ADME_rCYP1A2: NovaScreen (NVS) CYP450-related Enzyme Activity (ADME) Assay for rat CYP1A2 (AID 2283115; active means hit-call score of the fitted dose curve at least 0.9, where 1 is the maximum). The procedure, abridged:
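Primary testing ran in duplicate at 10 uM, with actives re-tested across concentration series. Fluorescence intensity from substrate turnover by recombinant protein, measured 1 hour post-dosing, with signal loss scored against acetonitrile vehicle.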

The target of test [18] is rat CYP2A2, Cyp2a2 (gene 24895) (UniProt P15149). Nature of the test: NVS_ADME_rCYP2A2: NovaScreen (NVS) CYP450-related Enzyme Activity (ADME) Assay for rat CYP2A2 (AID 2283116; active means hit-call score of the fitted dose curve at least 0.9, where 1 is the maximum). The procedure, abridged:
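Compounds first tested in duplicate at 10 uM, then in singleton concentration series up to 20 uM when over threshold. Activity of the recombinant enzyme read by fluorescence at 0.2 h, normalised to acetonitrile vehicle.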

The subject of test [19] is rat CYP2B1, gene 24300. Description: NVS_ADME_rCYP2B1: NovaScreen (NVS) CYP450-related Enzyme Activity (ADME) Assay for rat CYP2B1 (AID 2283117; active means hit-call score of the fitted dose curve at least 0.9, where 1 is the maximum). A digest of the protocol: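 Cell-free fluorescence enzyme assay, recombinant rat CYP2B1, 0.75 h after dosing. Single-concentration duplicates at 10 uM preceded concentration series (max 20 uM) for actives; acetonitrile as negative-control baseline.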

Several values for one entry are separate records, joined by “and”; a condition that tells them apart may be missing. Equal values may be shown once. Records with an inconclusive call do not appear. Activity calls are given as the source filed them. How the source made its calls, unless noted: active means hit-call score of the fitted dose curve at least 0.9, where 1 is the maximum; inactive means score below 0.9.

human CYP2C9, CYP2C9 (gene 1559), sequence (P11712 whole entry, looked up): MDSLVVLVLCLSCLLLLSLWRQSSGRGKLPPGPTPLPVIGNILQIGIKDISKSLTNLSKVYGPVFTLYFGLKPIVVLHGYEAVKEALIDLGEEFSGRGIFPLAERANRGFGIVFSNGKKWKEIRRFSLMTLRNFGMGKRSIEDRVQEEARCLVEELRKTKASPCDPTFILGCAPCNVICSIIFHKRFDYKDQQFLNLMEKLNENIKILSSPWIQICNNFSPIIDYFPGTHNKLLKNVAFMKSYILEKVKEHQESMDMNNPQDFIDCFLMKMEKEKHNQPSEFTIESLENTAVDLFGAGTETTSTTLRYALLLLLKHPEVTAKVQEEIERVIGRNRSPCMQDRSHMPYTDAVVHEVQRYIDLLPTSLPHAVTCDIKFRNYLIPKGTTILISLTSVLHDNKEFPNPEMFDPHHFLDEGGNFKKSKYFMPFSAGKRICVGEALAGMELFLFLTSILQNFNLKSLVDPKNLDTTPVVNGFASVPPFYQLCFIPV
E-selectin (Homo sapiens), sequence (P16581 whole entry, looked up): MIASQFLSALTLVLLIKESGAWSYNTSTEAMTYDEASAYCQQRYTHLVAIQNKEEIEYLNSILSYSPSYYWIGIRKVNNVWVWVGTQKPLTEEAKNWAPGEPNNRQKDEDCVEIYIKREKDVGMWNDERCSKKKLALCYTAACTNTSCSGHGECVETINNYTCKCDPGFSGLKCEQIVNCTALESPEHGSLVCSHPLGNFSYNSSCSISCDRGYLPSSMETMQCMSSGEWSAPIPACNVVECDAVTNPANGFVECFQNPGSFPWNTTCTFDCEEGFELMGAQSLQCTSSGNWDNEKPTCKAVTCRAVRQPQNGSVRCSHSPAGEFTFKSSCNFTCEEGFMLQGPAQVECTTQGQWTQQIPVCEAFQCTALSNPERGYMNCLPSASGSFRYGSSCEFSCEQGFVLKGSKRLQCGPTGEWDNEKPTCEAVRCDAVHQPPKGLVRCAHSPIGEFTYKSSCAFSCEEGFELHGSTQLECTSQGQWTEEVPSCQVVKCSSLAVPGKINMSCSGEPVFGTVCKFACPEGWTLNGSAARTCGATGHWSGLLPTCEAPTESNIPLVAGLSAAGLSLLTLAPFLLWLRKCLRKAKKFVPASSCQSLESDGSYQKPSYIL
rat CYP2A2, Cyp2a2 (gene 24895), sequence (P15149 whole entry, looked up): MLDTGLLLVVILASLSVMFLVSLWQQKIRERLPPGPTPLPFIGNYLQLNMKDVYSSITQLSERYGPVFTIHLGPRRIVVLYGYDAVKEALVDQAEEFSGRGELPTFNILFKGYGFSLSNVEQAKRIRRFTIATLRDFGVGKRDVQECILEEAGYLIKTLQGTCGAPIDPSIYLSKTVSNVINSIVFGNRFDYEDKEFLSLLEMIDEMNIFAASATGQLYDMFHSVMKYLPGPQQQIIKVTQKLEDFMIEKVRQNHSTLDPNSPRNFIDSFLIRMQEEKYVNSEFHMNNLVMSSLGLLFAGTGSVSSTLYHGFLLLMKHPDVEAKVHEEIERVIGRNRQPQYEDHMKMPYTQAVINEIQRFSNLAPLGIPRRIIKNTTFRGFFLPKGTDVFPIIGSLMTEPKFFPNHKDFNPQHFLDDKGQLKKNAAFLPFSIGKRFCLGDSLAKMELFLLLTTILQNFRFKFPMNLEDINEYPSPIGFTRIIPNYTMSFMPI
Cytochrome P450 3A4 (Homo sapiens), sequence (P08684 whole entry, looked up): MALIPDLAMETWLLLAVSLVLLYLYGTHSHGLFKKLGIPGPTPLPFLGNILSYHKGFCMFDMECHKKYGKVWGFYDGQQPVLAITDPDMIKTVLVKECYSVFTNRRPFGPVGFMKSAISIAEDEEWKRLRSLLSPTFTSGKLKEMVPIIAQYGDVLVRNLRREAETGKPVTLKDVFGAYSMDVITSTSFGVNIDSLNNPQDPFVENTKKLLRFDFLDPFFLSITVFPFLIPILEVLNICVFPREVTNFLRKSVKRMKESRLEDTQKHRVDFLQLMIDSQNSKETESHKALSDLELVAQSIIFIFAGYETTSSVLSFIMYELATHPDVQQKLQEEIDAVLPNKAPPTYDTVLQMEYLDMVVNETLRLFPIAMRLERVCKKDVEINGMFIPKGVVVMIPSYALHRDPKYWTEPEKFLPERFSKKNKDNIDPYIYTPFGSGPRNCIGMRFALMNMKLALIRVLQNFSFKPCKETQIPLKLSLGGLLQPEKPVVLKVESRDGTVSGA
rat CYP1A2, Cyp1a2 (gene 24297), sequence (P04799 whole entry, looked up): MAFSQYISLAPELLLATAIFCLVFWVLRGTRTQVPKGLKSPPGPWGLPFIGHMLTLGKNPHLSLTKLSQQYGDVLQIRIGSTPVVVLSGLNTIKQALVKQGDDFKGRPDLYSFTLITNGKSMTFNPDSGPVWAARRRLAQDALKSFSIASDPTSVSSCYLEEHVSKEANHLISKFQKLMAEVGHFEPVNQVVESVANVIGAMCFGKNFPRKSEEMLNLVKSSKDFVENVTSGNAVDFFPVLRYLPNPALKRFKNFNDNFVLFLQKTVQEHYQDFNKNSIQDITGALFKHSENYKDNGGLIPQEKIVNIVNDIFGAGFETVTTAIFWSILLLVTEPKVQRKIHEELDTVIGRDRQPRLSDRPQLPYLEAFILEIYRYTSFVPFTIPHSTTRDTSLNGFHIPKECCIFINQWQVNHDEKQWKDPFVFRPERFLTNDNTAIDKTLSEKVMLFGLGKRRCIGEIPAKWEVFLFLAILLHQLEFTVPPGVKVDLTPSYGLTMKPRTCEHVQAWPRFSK

`CNC(=O)ON=C(SC)C(=O)N(C)C`: the outcome in test [1], in [2], in test [3], in test [4], in test [6] and in test [7] was inactive. The AC50 (as a rule, the concentration at which the activity in the assay is half-maximal) in [5] is 20 µM (active).

As to `CN1COCN(Cc2cnc(Cl)s2)C1=N[N+](=O)[O-]`, the outcome in test [1], in test [2], in [3], in [4], in test [5] and in test [6] was inactive.

`C[N+]1(C)CCCCC1`: the result in test [1], in test [2], in test [3], in test [4], in test [5] and in test [6] was inactive.

For the compound `Nc1nc(N)nc(NC2CC2)n1`, the outcome in [1], in test [2], in test [3], in [4], in test [5] and in [6] was inactive.

`CCCOCC(=Nc1ccc(Cl)cc1C(F)(F)F)n1ccnc1`: the AC50 is 11.6 µM (active) in test [1]; 32.4 µM (active) in test [2]; 31 µM (active) in test [3]; 15.9 µM (active) in test [4]; 24.5 µM (active) in [5]; 27.9 µM (active) in test [6]. In addition, the AC50 is 0.999 µM (active) in test [7]; 1.58 µM (active) in test [9]; 7.01 µM (active) in [10]; 3.77 µM (active) in [11]; 0.101 µM (active) in test [12]; 6.7 µM (active) in [13]. The AC50 in [14] is 4.36 µM (active); in [15], 0.522 µM (active); in test [16], 0.16 µM (active); in test [18], 29.4 nM (active); in [19], 279 nM (active). Besides, the call in test [8] and in test [17] was inactive.

`COc1cc(OC)nc(Sc2cccc(Cl)c2C(=O)O)n1`: the outcome in test [1], in test [2], in test [3], in [4], in test [5] and in test [6] was inactive.

With `CN(C)NC(=O)CCC(=O)O`, the result in test [1], in [2], in test [3], in test [4], in test [5] and in test [6] was inactive.

Regarding `C#CC(C)(C)NC(=O)c1cc(Cl)cc(Cl)c1`, the result in test [1], in test [2], in [3], in test [4], in test [5] and in test [6] was inactive. In [7], the compound was called inactive. Further, the AC50 in test [10] was 10 µM (active); in test [12], 1.34 µM (active).

With `CC(C1CC1)C(O)(Cn1cncn1)c1ccc(Cl)cc1` (centres undefined), the result in [1], in test [2], in test [3], in [4], in [5] and in [6] was inactive. The AC50 was 5.27 µM (active) in [7]; 6.32 µM (active) in [9]; 54.7 nM (active) and 47.4 nM (active) in [14]; 4.56 µM (active) in [15]; 0.111 µM (active) in [16]; 56.8 nM (active) and 76.2 nM (active) in [18]. For the same compound, the AC50 in [19] is 401 nM (active) and 1.61 µM (active).

With `CC1=NNC(=O)N(/N=C/c2cccnc2)C1`, the outcome in test [1], in test [2], in test [3], in test [4], in test [5] and in test [6] was inactive.
